A word on the inhibition: it is the relative decrease from the control value, in per cent.

Out of some 360,000 compounds screened, about 4,600 (1.3%) were called active.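 Rule for the calls: active = percent inhibition above its own plate's cutoff, namely the mean of that plate's compound wells plus 3 SD; inactive = the rest.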 This excerpt belongs to a sample that is enriched for actives.

This assay deals with Muscarinic acetylcholine receptor M1 (Homo sapiens) (UniProt P11229). Kind of assay: human M1 muscarinic receptor antagonists, primary screen, CHO-K1 cells, Fluo-8 calcium fluorescence, 1536-well (AID 588852).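 Note: peak over basal fluorescence ratio during 140 s after agonist addition; 0% = ACh EC80 plus DMSO and 100% = DMSO alone without agonist.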 The note with it: CHO-K1 hM1, Fluo-8 calcium fluorescence, ACh EC80 antagonist; at 3 µM; active compounds read high.
Sequence of Muscarinic acetylcholine receptor M1 (Homo sapiens) (P11229 whole entry, looked up): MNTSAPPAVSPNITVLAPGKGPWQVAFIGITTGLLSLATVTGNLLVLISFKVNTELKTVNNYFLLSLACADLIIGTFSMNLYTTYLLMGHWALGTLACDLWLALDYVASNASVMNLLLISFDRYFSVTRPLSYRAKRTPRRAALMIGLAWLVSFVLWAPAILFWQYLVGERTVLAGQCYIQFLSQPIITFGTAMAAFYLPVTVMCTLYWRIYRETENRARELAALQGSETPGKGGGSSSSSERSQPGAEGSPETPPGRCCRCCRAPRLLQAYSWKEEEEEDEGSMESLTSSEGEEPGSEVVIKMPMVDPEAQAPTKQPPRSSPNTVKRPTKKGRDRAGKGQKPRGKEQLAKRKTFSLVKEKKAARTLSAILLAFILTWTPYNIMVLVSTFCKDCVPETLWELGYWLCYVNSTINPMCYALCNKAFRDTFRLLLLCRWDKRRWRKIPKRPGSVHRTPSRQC
For `O=C(Nc1cccc2c1N(C(=O)c1ccco1)CCC2)c1ccco1`, the inhibition is -11.2% (inactive). With `COc1ccc(NC(=O)COC(=O)C2COc3ccccc3O2)cc1` (stereo not given) the figure was -2.48% (inactive); with `Nc1cc(C(F)(F)F)ccc1N1CCOCC1`, 3.72% (inactive).

As for `CC(=O)n1cc([C@@H]2C=C(C(=O)N3CCN(Cc4ccc5c(c4)OCO5)CC3)O[C@H](OCc3ccc(CO)cc3)C2)c2ccccc21`, the inhibition was 15.6% (inactive).

With `CN1CCN(CCCNC(=O)c2ccc(/C=C3\Oc4ccccc4N(Cc4ccc(Cl)cc4)C3=O)cc2)CC1`, the inhibition was 53.5% (active).

In the case of `COCCCNCCOCCOc1ccc(Cl)cc1Br`, the inhibition is -3.69% (inactive). In the case of `CCN1CCN(c2c(Cl)cccc2NC(=O)c2ccc(Br)o2)CC1` it was 33% (active).

As to `CC1CC(C)CN(CC(=O)N2c3ccccc3CCc3ccccc32)C1` (stereo not given), the inhibition is 4.81% (inactive).

For `Cc1ccc(OCCCCN2CCCCC2)c(Br)c1`, the inhibition was 22.6% (inactive). With `O=C(COc1ccc(Cl)cc1)Nc1ccccc1CO` the figure was 3.31% (inactive). Consider `O=C(O)C1C2C=CC(O2)C1C(=O)NCCc1cccc(Cl)c1` (stereo not given), for which the inhibition was -2.69% (inactive). Turning to `CC(=O)Nc1ccc(NC(=O)[C@@H](NC(=O)c2cccc(C)c2)C(C)C)cc1`, the inhibition was -11.7% (inactive). As to `Cc1ccc(-c2cnc(C(O)c3cc(Cl)cc(Cl)c3)[nH]2)cc1` (stereo not given), the inhibition was 10.3% (inactive). For `Nc1ncnc2c1ncn2[C@@H]1O[C@H](C(=O)N2CCCN(Cc3ccccc3F)CC2)[C@@H](O)[C@H]1O`, the inhibition was -21.5% (inactive). Regarding `Cc1ccc(-c2ccc(=O)n(Cc3ccc(F)cc3Cl)n2)cc1`, the inhibition is -14.4% (inactive). Take `Cn1nccc1C(=O)NC1CCCc2c1cnn2-c1ccc(F)cc1F` (stereo not given): the inhibition is 31.6% (active).

On to `COc1cccc(CN(C)C(=O)CC[C@H]2O[C@@H](n3cnc4c(NC(=O)c5ccccc5)ncnc43)[C@H](O)[C@@H]2O)c1`, for which the inhibition was -19.1% (inactive). With `Cc1ccnc(NC(=O)C(C)N2C(=O)c3ccccc3C2=O)c1` (stereo not given), the inhibition is -0.26% (inactive). In the case of `COc1cc2ccccc2cc1C(=O)Nc1ccncc1` it was -10.8% (inactive). As to `Cc1ccc(-c2nc(C#N)c(NCCCn3ccnc3)o2)cc1`, the inhibition was -17.5% (inactive). With `CCOC(=O)c1cc(-c2nnc(-c3cc(OC)c(OC)c(OC)c3)o2)c(C)nc1C`, the inhibition is -32.2% (inactive).

Consider `CCCCn1nnnc1C(c1cccc(OC)c1OC)N1CCN(C/C=C/c2ccccc2)CC1` (stereo not given), for which the inhibition is 34.7% (inactive).

For the compound `CC(C)(C)OC(=O)N1CCN(C(=O)c2[nH]c(C(F)(F)F)nc2-c2ccccc2)CC1`, the inhibition was -33.3% (inactive).

Turning to `O=C(Cc1ccc(Cl)cc1)NC(=S)Nc1ccccc1O`, the inhibition was 64.7% (active). In the case of `O=C(NCc1ccccc1Cl)C1CCN(S(=O)(=O)N2CCOCC2)CC1`, the inhibition is 0.29% (inactive). `CCN(CC)CCCC(C)n1c2nc(=O)[nH]c(=O)c-2nc2cc(Cl)ccc21` (stereo not given): the inhibition was 49.8% (active). As for `CCOC(=O)C1=CCC(c2ccc(F)cc2)N(S(=O)(=O)c2ccc(C)cc2)C1` (stereo not given), the inhibition was 34% (active).

For `CC1(C)Cc2c(cnn2-c2cccc(F)c2)C(NC(=O)c2cc[n+]([O-])cc2)C1` (stereo not given), the inhibition was 9.23% (inactive). On to `Cc1ccc(S(=O)(=O)N2CCN(Cc3cccc(C)c3O)CC2)cc1`, for which the inhibition was 4.67% (inactive). In the case of `CN(C)Cc1ccccc1C1(O)c2ccccc2CSc2ccccc21` (stereo not given) it was 20.6% (inactive); in that of `O=C(Nc1cccc(Cl)c1N1CCOCC1)c1ccc2c(c1)OCCO2`, -6.53% (inactive). Consider `Cc1cc(NC(=O)COC(=O)c2ccc(F)c(S(=O)(=O)N3CCOCC3)c2)no1`, for which the inhibition was -35% (inactive).

On to `CCC(=O)c1ccc(N2CCN(C(=O)c3cc([N+](=O)[O-])ccc3F)CC2)c(F)c1`, for which the inhibition was 11.9% (inactive).

As for `CC(C)(C)NC(=O)CSC(=Nc1ccccc1F)NC#N`, the inhibition is -1.14% (inactive). In the case of `CSCCC(NC(=O)COc1ccccc1)C(=O)Nc1ccc(C)cc1` (stereo not given), the inhibition is -7.4% (inactive). `CC1=C2C(=O)OC(c3ccoc3)C2(C)CCC1` (stereo not given): the inhibition is -3.46% (inactive). With `COc1ccc(S(=O)(=O)NC(C)C(=O)NCc2ccncc2)cc1Cl` (stereo not given), the inhibition is 25.1% (active).

For the compound `COc1ccc(CC(N)c2csc(NC(=O)NC(c3ccccc3)c3ccccc3)n2)cc1` (stereo not given), the inhibition is -1.87% (inactive).

With `Cc1nnc(SC(C)C(=O)c2c[nH]c3ccccc23)n1C1CC1` (stereo not given), the inhibition is 2.35% (inactive). On to `O=S(=O)(Cc1nnnn1-c1ccc(Br)cc1)c1ccc(F)cc1`, for which the inhibition is -2.5% (inactive). For the compound `Cc1ccn2c(=O)c(C(=O)NCCC3=CCCCC3)c(O)nc2c1`, the inhibition is -8.96% (inactive). Consider `COc1ccccc1NC(=S)N1CCN(c2ccc(F)cc2)CC1`, for which the inhibition was -20.2% (inactive). In the case of `Cc1cccc(C(=O)OC(C)CN2CCN(C)CC2)c1` (stereo not given) it was -1.32% (inactive). For the compound `COc1ccc(NC(=O)CN(C)C(=O)c2cccc(S(=O)(=O)N3CCN(c4ccccc4)CC3)c2)cc1`, the inhibition was 57.7% (active). `COc1ccccc1Oc1ccc(S(=O)(=O)Nc2cccnc2)cc1`: the inhibition was 35.1% (active). With `COCCCNC(=O)CN1C(=O)CSc2ccc(S(=O)(=O)N3CCOCC3)cc21` the figure was -6.65% (inactive). With `Cc1cccc(CSc2nc3c(c(=O)n2C)SCC3)c1`, the inhibition was 55.3% (active). Regarding `Cc1cccc(CN2CCC(n3nccc3NC(=O)c3ccccc3C)CC2)n1`, the inhibition was -7.86% (inactive). For the compound `CN(CCOc1ccccc1)Cc1nc2cc(Cl)ccc2c(=O)[nH]1`, the inhibition was -3.58% (inactive). For the compound `CCOC(=O)N(Cc1ccccc1)C1CC1`, the inhibition was -16% (inactive). Take `COc1ccc(CCNC(=O)CCNS(=O)(=O)c2cc(Br)cnc2N)cc1OC`: the inhibition is -19.1% (inactive). `CC(=O)Nc1ccc(S(=O)(=O)N2CCC(C(=O)NC3CC3)CC2)cc1`: the inhibition is -7.82% (inactive). As for `CC1=NC2(CCCc3c2no[n+]3[O-])N(O)C1(C)C` (stereo not given), the inhibition was 0.36% (inactive).

For `CN(CC(=O)Nc1ccc(Cl)c(C(F)(F)F)c1)C(=O)CCC(=O)c1ccccc1`, the inhibition was 10.7% (inactive). Regarding `Cc1ccc(S(=O)(=O)N2CCC(C(=O)N[C@@H](C)C(=O)NCc3ccccc3)CC2)cc1`, the inhibition is 4.54% (inactive). As to `O=c1c2c(ncn1Cc1ccccc1)nc1n2CCC1`, the inhibition is -9.57% (inactive).

Turning to `O=C(NCCCn1ccnc1)c1cc2c(s1)CCCC2`, the inhibition is -5.2% (inactive). Turning to `COc1cccc(CNC(C)C(=O)Nc2ccc(S(=O)(=O)N3CCCC3)cc2)c1` (stereo not given), the inhibition was 39.5% (active).

In the case of `N#Cc1ccc(OCCN2C(=O)NC3(CCSC3)C2=O)cc1` (stereo not given), the inhibition was 5.7% (inactive). As to `Nc1nc2c(ncn2[C@@H]2O[C@H](CNCc3ccc(OCCCN4CCOCC4)cc3)[C@@H](O)[C@H]2O)c(=O)[nH]1`, the inhibition is -12.3% (inactive).

On to `O=C(O)C(c1cccs1)C1(O)CCCCC1` (stereo not given), for which the inhibition is -1.29% (inactive). Regarding `CCOc1ccccc1CN1CCN(C2CCC2)CC1CCO` (stereo not given), the inhibition was -17.7% (inactive). In the case of `CCOC(=O)c1ccc(N2C(=O)CC(N3CCN(C(=O)c4ccccc4)CC3)C2=O)cc1` (stereo not given), the inhibition was -7.68% (inactive). `CCN(CC)CCN(C(=O)c1ccc2c(c1)CCCC2)c1nc2c(OC)cccc2s1`: the inhibition is 14.3% (inactive). With `CCn1cc(-c2cc(C(=O)O)on2)c(C)n1`, the inhibition was -5.04% (inactive). On to `Cc1ccc(C(C)C)cc1OCC(=O)Nc1ccccc1N1CCCC1`, for which the inhibition was -19.6% (inactive). As to `CCN(CC(=O)N1CCCC1)S(=O)(=O)c1ccc(F)cc1`, the inhibition was -13% (inactive). In the case of `CCN(CCCNC(=O)CSc1cc(=O)n(C)c2cc(Cl)ccc12)Cc1ccccc1` it was 2.6% (inactive); in that of `CCCCOc1ccc(C(=O)NN2CCN(C)CC2)cc1`, 44.4% (active). For the compound `Cc1sc2ncn(CC(=O)NCCCC(=O)N3CCN(c4ccccc4F)CC3)c(=O)c2c1C`, the inhibition is 9.4% (inactive). With `COc1ccccc1NC(=S)N1CCC(NC(=O)C23CC4CC(CC(C4)C2)C3)CC1` the figure was -7.97% (inactive); with `CN(C)CCCO/N=C(\c1ccccc1)c1ccncc1`, 34.6% (active). With `FC(F)(F)c1cccc(N/N=C/c2ccccc2)c1`, the inhibition is -6.47% (inactive). In the case of `CCc1ccc(NC(=O)CN2C(=O)COc3ccc(S(=O)(=O)N4CCCC4)cc32)cc1` it was -15.9% (inactive).

In the case of `CCOC(=O)c1nnn(CC(=O)Nc2cccc(F)c2)c1C(=O)OCC`, the inhibition is -2.12% (inactive).

For `CC1CCC2(CC1)NC(=O)N(CC(=O)NCc1ccco1)C2=O` (stereo not given), the inhibition is 16.7% (inactive). On to `CCCCNC(=O)CSc1nc2ccc(NC(=O)CSc3nnc(COc4ccccc4C)n3C)cc2s1`, for which the inhibition was -13.4% (inactive). Consider `COc1ccccc1C(=O)Nc1ccnn1C1CCN(Cc2cnn(C)c2)CC1`, for which the inhibition is -12.3% (inactive).

Regarding `O=C(NN1C(=O)C2C3C=CC(O3)C2C1=O)c1ccccc1` (stereo not given), the inhibition was -6.53% (inactive). For `O=C(CSc1nc2nccnc2c(=O)n1Cc1cccs1)Nc1ccccc1F`, the inhibition is 9.12% (inactive). Consider `COc1ccc(CC(=O)Nc2nc(-c3ccc(F)c(F)c3)cs2)cc1OC`, for which the inhibition is 37.2% (active). Turning to `CCOc1ccc(Nc2nc(Cc3nnc(SCC(=O)NC4CCCC4)n3C)cs2)cc1`, the inhibition is -22.9% (inactive). As to `CC12C(=O)N(n3cnnc3)C(=O)C1C1C=CC2C1` (stereo not given), the inhibition is 2.29% (inactive). On to `O=C(COC(=O)/C=C/c1ccc(Br)o1)Nc1cccc(S(=O)(=O)N2CCOCC2)c1`, for which the inhibition is -15.6% (inactive). In the case of `COC(=O)C1=C(C)N(C)C(=O)NC1c1ccc([N+](=O)[O-])o1` (stereo not given) it was 0.09% (inactive).

These data come from PubChem BioAssay AID588852 (The Scripps Research Institute Molecular Screening Center, 2011).
